Assay results taken from paper PMC5540273 (PLoS ONE, 2017).

Columns and labels:
Conditions in all cases: concentration: 1 μM,replicates: in singlicate; n = 1
NEK11 = system: NEK11
NEK1 = system: NEK1
NEK2 = system: NEK2
NEK3 = system: NEK3
NEK4 = system: NEK4
NEK5 = system: NEK5
NEK6 = system: NEK6
NEK7 = system: NEK7
NEK9 = system: NEK9
NIK = system: T1, NIK
T1 construct: gene MAP3K14
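Note: KINOMEscan kinase panel screen.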

| SMILES | %Inh (NEK11) | %Inh (NEK1) | %Inh (NEK2) | %Inh (NEK3) | %Inh (NEK4) | %Inh (NEK5) | %Inh (NEK6) | %Inh (NEK7) | %Inh (NEK9) | %Inh (NIK) |
| --- | --- | --- | --- | --- | --- | --- | --- | --- | --- | --- |
| CCn1c(-c2nonc2N)nc2c(C#CC(C)(C)O)nc(OCCN)cc21.Cl.Cl [GSK902056] | 3% | 0% | 13% | 4% | 20% | 0% | 0% | 0% | 0% | 63% |
| Cc1cc(C(=O)Nc2ccc(Oc3ccc4nc(NC(=O)C5CC5)cn4n3)cc2)nn1-c1ccccc1 | 0% | 1% | 10% | 0% | 0% | 0% | 10% | 0% | 0% | 0% |
| O=C(NCCNc1ccnc(NCc2ccc(F)cc2)n1)c1cc2ccccc2s1 [GSK1379944] | 0% | 0% | 4% | 11% | 19% | 85% | 0% | 0% | 0% | 0% |
| NC(=O)c1cc(-c2ccccc2)cc2c(C3CCNCC3)c[nH]c12 [GSK301362] | 0% | 0% | 10% | 7% | 4% | 12% | 0% | 3% | 21% | 0% |
| CC(C)Nc1cc(-c2ccc3c(N)n[nH]c3c2)nc(N)n1 [GSK2221681] | 0% | 0% | 0% | 1% | 7% | 4% | 0% | 0% | 1% | 0% |
| Cl.Oc1cc(-c2nc(-c3ccccc3)[nH]c2-c2ccncc2)ccc1Cl [SB-386023] | 18% | 0% | 0% | 0% | 10% | 0% | 28% | 14% | 0% | 1% |
| CCN(CC)CCOc1ccc(Nc2ncc3cc(-c4c(Cl)cccc4Cl)c(=O)n(C)c3n2)cc1 [SB-601273] | 98.5% | 34% | 99.5% | 26% | 0% | 35% | 44% | 0% | 20% | 31% |
| C=CC(=O)Nc1cc2c(Nc3ccc(F)c(Cl)c3)ncnc2cc1OCCCN1CCOCC1 [GW781483] | 0% | 0% | 0% | 18% | 0% | 3% | 0% | 11% | 22% | 6% |
| C[C@@H]1CCN(C(=O)CC#N)C[C@@H]1N(C)c1ncnc2[nH]ccc12 | 0% | 0% | 19% | 23% | 0% | 0% | 0% | 9% | 0% | 0% |
| CN(C)CCOc1ccc(-c2cc(-c3c[nH]nc3-c3ccccn3)ccn2)cc1 [GW835314] | 25% | 0% | 3% | 33% | 0% | 0% | 10% | 8% | 11% | 44% |
| Nc1nc(Nc2ccccc2)cc(-c2ccc3c(N)n[nH]c3c2)n1 [GSK2225749] | 11% | 0% | 14% | 0% | 5% | 0% | 0% | 0% | 11% | 20% |
| Cc1ccc(-n2nc(C(C)(C)C)cc2NC(=O)Nc2ccc(OCCN3CCOCC3)c3ccccc23)cc1 [GW839464] | 0% | 2% | 0% | 9% | 0% | 21% | 0% | 0% | 0% | 0% |
| Cl.Cl.NC[C@H](CC1CCCCC1)NC(=O)c1cc(Br)c(-c2ccnc3[nH]ccc23)s1 [GSK1581427] | 0% | 37% | 0% | 17% | 23% | 0% | 0% | 0% | 1% | 38% |
| Cc1occc1-c1nc(N)c(OC[C@@H](N)Cc2c[nH]c3ccccc23)cc1-c1cc2c(C)n[nH]c2cn1 [GSK1660450] | 0% | 46% | 6% | 0% | 0% | 29% | 0% | 100% | 67% | 78% |
| Cl.Cl.NC[C@H](Cc1ccc(C(F)(F)F)cc1)NC(=O)c1cc(Br)c(-c2ccnc3[nH]ccc23)s1 [GSK1487252] | 0% | 15% | 0% | 23% | 4% | 4% | 0% | 0% | 3% | 0% |
| Cc1cc2cn[nH]c2cc1-c1cccc2c(N)c(C(N)=O)nnc12 | 27% | 0% | 12% | 33% | 18% | 2% | 17% | 0% | 15% | 40% |
| COc1ccc(C[C@@H](CN)NC(=O)c2cc(Br)c(-c3ccnc4[nH]ccc34)s2)cc1.Cl.Cl [GSK1389063] | 14% | 0% | 29% | 22% | 1% | 19% | 0% | 0% | 0% | 37% |
| O=C(NCCCN1CCOC1=O)c1cnc(NCc2cc(Cl)ccc2Cl)nc1NC1CCCC1 | 0% | 0% | 7% | 31% | 0% | 0% | 7% | 22% | 0% | 16% |
| CNC(=O)c1ccccc1Sc1ccc2c(/C=C/c3ccccn3)n[nH]c2c1 | 0% | 0% | 5% | 32% | 0% | 11% | 0% | 26% | 1% | 0% |
| C[C@H]1Oc2cc(cnc2N)-c2c(nn(C)c2C#N)CN(C)C(=O)c2ccc(F)cc21 | 0% | 0% | 22% | 29% | 0% | 0% | 0% | 28% | 3% | 3% |
| CCN(CC)CCCCNc1ncc2cc(-c3c(Cl)cccc3Cl)c(NC(=O)NC(C)(C)C)nc2n1 | 0% | 43% | 11% | 29% | 0% | 0% | 38% | 0% | 0% | 0% |
| Cl.Cl.Nc1nc(-c2ccc3c(N)n[nH]c3c2)cc(N2CCCC(NC(=O)c3ccccc3)C2)n1 (stereo not drawn) [GSK2286775] | 0% | 7% | 0% | 23% | 7% | 11% | 0% | 0% | 6% | 0% |
| Cc1n[nH]c2ccc(-c3cc(OC[C@@H](N)Cc4ccccc4)cnc3-c3ccoc3)cc12.O=C(O)C(F)(F)F.O=C(O)C(F)(F)F [GSK507358] | 0% | 1% | 0% | 0% | 0% | 0% | 0% | 11% | 30% | 87% |
| CN(C)CC(O)COc1ccc(Nc2nccc(-c3cnn4nc(N5CCOCC5)ccc34)n2)cc1 (stereo not drawn) [GW767488] | 47% | 44% | 14% | 96.1% | 37% | 0% | 64% | 86% | 55% | 0% |
| Cc1ccc2c(-c3ccncc3)c(-c3ccc(F)cc3)nn2c1.Cl [GW461484] | 21% | 0% | 0% | 0% | 11% | 4% | 0% | 0% | 0% | 4% |
| C[C@@H](Oc1cc(-c2cnn(C3CCNCC3)c2)cnc1N)c1c(Cl)ccc(F)c1Cl | 0% | 0% | 0% | 24% | 20% | 0% | 14% | 35% | 26% | 0% |
| CC(C)N1C(=O)Cc2cc(Nc3ncc(C(F)(F)F)c(NCc4cccc(S(C)(=O)=O)c4)n3)ccc21 | 0% | 0% | 0% | 37% | 0% | 1% | 0% | 12% | 2% | 0% |
